# PubChem BioAssay (NCATS)
# Results filed as inconclusive are left out. Entries that show only a call come without a potency. Calls of active or inactive are those of the source. Unless noted, the call rests on the fitted dose curve; in most records, active means well fitted curve in the direction sought with a large enough effect; inconclusive means small, poorly fitted or top-dose-only effect, or another doubt; inactive means no such curve, though single readings can be large; an effect the other way counts as inactive or inconclusive.
# Tests used:
# [1] = qHTS for differential inhibitors of proliferation of Plasmodium falciparum line 7G8 (AID 1815);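 further: parasite growth measured after three days of incubation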; further: potency means the concentration at half of the fitted maximal effect
# [2] = qHTS for differential inhibitors of proliferation of Plasmodium falciparum line GB4 (AID 1816); settings: Potency: Plasmodium falciparum GB4 proliferation inhibition;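 further: parasite growth measured after 72 h incubation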; further: potency means the concentration at half of the fitted maximal effect
# [3] = qHTS for differential inhibitors of proliferation of Plasmodium falciparum line 3D7 (AID 1876); further: potency means the concentration at half of the fitted maximal effect
# [4] = qHTS for differential inhibitors of proliferation of Plasmodium falciparum line D10 (AID 1877);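 further: parasites grown with compound for 72 h before DNA staining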; further: potency means the concentration at half of the fitted maximal effect
# [5] = qHTS for differential inhibitors of proliferation of Plasmodium falciparum line Dd2 (AID 1882); settings: Potency: Plasmodium falciparum Dd2 proliferation inhibition; further: nearly all actives have a fitted effect of over 65% in size; further: potency means the concentration at half of the fitted maximal effect
# Summary of the method: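 RBC culture, 0.3% parasitemia / 2.5% Hct final; cpd added by pin tool in DMSO; 72 h, 37 C, 5% CO2; lysis buffer + SYBR Green I, o/n RT dark; FI 485/535; norm. to artemisinin 0.29 uM and DMSO.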
# [6] = qHTS for differential inhibitors of proliferation of Plasmodium falciparum line W2 (AID 1883); settings: Potency: Plasmodium falciparum W2 proliferation inhibition;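 further: parasites grown with compound for 72 h before lysis and staining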; further: potency means the concentration at half of the fitted maximal effect
# [7] = qHTS for differential inhibitors of proliferation of Plasmodium falciparum line HB3 (AID 1886); settings: Potency: Plasmodium falciparum HB3 proliferation inhibition;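 further: parasites grown with compound for 72 h before SYBR Green readout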; further: potency means the concentration at half of the fitted maximal effect
# [8] = biological target: Endonuclease 4 (Escherichia coli (strain K12)) (UniProt P0A6C1); assay: Counterscreen for APE1 Inhibitors: qHTS Validation Assay for Inhibitors of Endonuclease IV (AID 1708)
# Summary of the method: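 The reaction buffer contained 50 mM Tris-HCl pH 7.5, 50 mM NaCl, 2 mM MgCl2, 1 mM DTT and 0.01% Tween-20. Incision of a 50 nM fluorophore/quencher THF substrate by 2 nM enzyme was measured kinetically.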
# [9] = qHTS Assay for Identification of Small Molecule Inducers of Hypoxia Response (AID 2120; active means well fitted curve in the direction sought with a large enough effect in the signal ratio, with a control signal flat, not every such curve was filed as active; the % refers to the signal ratio)
# Summary of the method: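 HRE-bla ME-180, 2500 cells/well, 0.5% dialyzed FBS medium; cpd titration, 17 h 37 degrees C; CCF4 2.5 h RT; Ex 405, Em 460/530 ratio -> %Activity, AC50.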
# [10] = qHTS Assay for Modulators of Human Peripheral Myelin Protein 22 (PMP22) Expression/Activity (AID 1967; active means well fitted curve in the direction sought with a large enough effect in the signal ratio; the % refers to the signal ratio)
# Summary of the method: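 Mouse MSC80 Schwann cells carrying Pmp22 promoter–green click beetle luciferase plus EF-alpha–red luciferase control, dosed 24 h at 37 °C. Dual-filter luminescence, overlap-corrected; %Activity from green/red ratio normalised to untreated cells, concentration-response curves fitted.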
structure (smiles),measurement,setting,value
CC(C)(C=O)Cc1cc(C(C)(C)C)c(O)c(C(C)(C)C)c1,Potency,[1],inactive
same,Potency,[2],inactive
same,Potency,[3],inactive
same,Potency,[4],inactive
same,Potency,[5],inactive
same,Potency,[6],inactive
same,Potency,[7],inactive
N#C/C(=C\c1ccc(O)c(O)c1)C(=O)c1ccc(O)c(O)c1,Potency,[8],inactive
same,Potency,[3],10 µM (active)
same,Potency,[6],12.6 µM (active)
same,Potency,[7],12.6 µM (active)
C#C[C@]1(O)CC[C@H]2[C@@H]3CCc4cc(O)ccc4[C@H]3CC[C@@]21C,outcome,[9],inactive
CN(C)c1nc(N)c(C(=O)N=C(N)N)nc1Cl,Potency,[2],12.6 µM (active)
same,Potency,[3],10 µM (active)
same,Potency,[4],11.2 µM (active)
same,Potency,[5],inactive
same,Potency,[6],12.6 µM (active)
same,Potency,[7],12.6 µM (active)
same,outcome,[10],inactive
Nc1ccc(O)c(C(=O)O)c1,outcome,[9],inactive
CN1[C@@H](CC(=O)c2ccccc2)CCC[C@H]1C[C@H](O)c1ccccc1,outcome,[10],inactive
CN(C)c1nc2c(Br)c(Br)c(Br)c(Br)c2[nH]1,Potency,[1],inactive
same,Potency,[2],inactive
same,Potency,[3],inactive
same,Potency,[5],inactive
O=c1[nH]c2cc(C(F)(F)F)ccc2n1-c1cc(C(F)(F)F)ccc1O,Potency,[1],4.47 µM (active)
same,Potency,[2],3.98 µM (active)
same,Potency,[4],10 µM (active)
same,Potency,[5],8.91 µM (active)
same,Potency,[6],7.08 µM (active)
same,Potency,[7],12.6 µM (active)
CCCOC(=O)c1ccc(O)cc1,outcome,[9],inactive
C=C[C@@H]1CN2CC[C@@H]1C[C@H]2[C@H](O)c1ccnc2ccc(OC)cc12,Potency,[5],0.316 µM (active)
O=c1cc(-c2ccccc2)oc2ccccc12,outcome,[9],inactive
S=c1[nH]c2ccccc2s1,outcome,[9],inactive
O=C1CN(/N=C/c2ccc([N+](=O)[O-])o2)C(=O)N1,outcome,[9],inactive
c1ccc2sc(SSc3nc4ccccc4s3)nc2c1,outcome,[9],inactive
COc1cc(/C=C/C(=O)CC(=O)/C=C/c2ccc(O)c(OC)c2)ccc1O,outcome,[9],inactive
CCCCCCCCCCCCCCCCCC(=O)O,outcome,[9],inactive
COc1cc(OC)c(/C=C2/C(=O)Nc3ccccc32)c(OC)c1,Potency,[4],inactive
same,Potency,[5],inactive
CCCCCC(O)c1cccc(OCc2ccc3ccccc3n2)c1 (stereo not drawn),Potency,[1],6.31 µM (active)
same,Potency,[2],10 µM (active)
same,Potency,[4],15.8 µM (active)
same,Potency,[5],7.94 µM (active)
same,Potency,[6],6.31 µM (active)
same,Potency,[7],12.6 µM (active)
COc1ccccc1N1CCN(CCCCNS(=O)(=O)c2cccc3c(N(C)C)cccc23)CC1,Potency,[1],7.94 µM (active)
same,Potency,[2],14.1 µM (active)
same,Potency,[3],10 µM (active)
same,Potency,[5],10 µM (active)
same,Potency,[6],3.55 µM (active)
same,Potency,[7],12.6 µM (active)
Nc1nc2ccc([N+](=O)[O-])cc2s1,outcome,[9],inactive
COc1cccc(C(=O)NCCN2CCN(c3ccc(Cl)cc3)CC2)c1,Potency,[2],inactive
same,Potency,[5],inactive
same,Potency,[6],14.1 µM (active)
same,Potency,[7],inactive
